Source: PubChem BioAssay
Tg IFNy HTS = T. gondii growth inhibition under IFN-gamma | Toxoplasma gondii growth in IFN-gamma-treated host cells; hits give low values | activity change, negative = inhibition, % (no concentration beside the values) | 69,000 tested, 3.8% active; in the data active = activity change below about -70%, passing the limit was not always enough;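 note: host cells are HeLa cells infected with Toxoplasma gondii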
Starred values were filed as active, the others as inactive; i = inactive; ! = not active in a repeat. The full list was thinned out, with hits kept by preference.

SMILES | Tg IFNy HTS
Cc1nc(-c2ccc3c(c2)C(C)(C)CCC3(C)C)cs1 | -12
Cc1cc(C(=O)N2CC[C@H]3[C@@H]2CCN3Cc2cccnc2)c(C)o1 | 17
Cc1cccc(NC(=O)c2c(O)c3cccnc3n(Cc3ccccc3)c2=O)c1 | 139
O=C(NCc1ccco1)c1cc2cccnc2n(Cc2ccc(F)cc2)c1=O | -95*
Cc1cccc(NC(=O)c2cc3cccnc3n(Cc3ccccc3F)c2=O)c1C | 25
CN(Cc1cccnc1)C1CCC[C@@H]2CN(CC3CC3)C[C@@H]12 (stereo not given in full) | -45
Cc1cc(C)n2nc(C3=CCN(CC(O)c4ccccc4)CC3)cc2n1 (stereo not given) | -3
COC1CC2CC1CN2Cc1cnn(C)c1 (stereo not given) | -41
COc1ccc(C2=NCC(=O)N(Cc3nc(-c4ccccc4)oc3C)c3sccc32)cc1 | -95*
O=C(Nc1cccc(C(F)(F)F)c1)c1cc2cccnc2n(Cc2ccccc2)c1=O | -5
Fc1ccc(C(OCCN2CCN(CCCc3ccccc3)CC2)c2ccc(F)cc2)cc1 | 14
CCN(CC)[C@H]1CN(C(=O)Cc2ccccn2)C[C@H]2CCCO[C@H]21 | 14
c1ccc(Cn2ccnc2)cc1 | -2
CN(C)C[C@@]12COC[C@@H]1CN(Cc1ccc3ccccc3n1)C2 | 5
O=C(NCC1CC1)c1c(O)c2cccnc2n(Cc2ccccc2)c1=O | -92*
O=C(NCc1ccc(Cl)cc1)c1c(O)c2cccnc2n(Cc2ccccc2)c1=O | -98*
O=C(NCc1ccccc1Cl)c1cc2cccnc2n(Cc2ccccc2)c1=O | -3
CN1CCC2(CCCN2Cc2cnn(C)c2)CC1 | 74
CN1C(=O)CN=C(c2ccccc2)c2cc(Cl)ccc21 | -2
O=C(c1ccnnc1)N1C[C@H]2CN(Cc3cccc(F)c3)C[C@H]2C1 | -50
CN(C)[C@@H]1C(=O)C(C(N)=O)C(=O)[C@@]2(O)C(=O)C3C(=O)c4c(O)cccc4[C@](C)(O)[C@H]3C[C@@H]12 (stereo not given in full) | 11
O=S(=O)(c1ccccc1)N1CC[C@@H]2CNC[C@@H]21 | -27
O=[N+]([O-])c1ccc(O)c([N+](=O)[O-])c1 | -79*!
Cc1cc(NC(=O)CN2C[C@@H](c3ccccc3)[C@@H]3[C@H]2C2CCN3CC2)no1 | -49
CN1CCc2c(C#N)c(N)n(N)c(=S)c2C1 | 57
SMILES | Tg IFNy HTS
O=C(NCCC(c1ccccc1)c1ccccc1)c1cc2cccnc2n(Cc2ccc(F)cc2)c1=O | -83*
Cc1ccc(CN2C[C@@H]3C(CN)[C@@H]3C2)cc1 (stereo not given in full) | 16
C=C1[C@@H](C)[C@H]2[C@H](Cc3ccccc3)NC(=O)[C@]23OC(=O)/C=C/[C@H](O)CCC[C@@H](C)C/C=C/[C@H]3[C@@H]1O | -98*
O=C(Nc1ccc(F)cc1Cl)c1c(O)c2cccnc2n(Cc2ccccc2)c1=O | 142
CNC(=O)[C@H]1CC2CN(C(=O)Cc3ccsc3)CC2N1C(C)C (stereo not given in full) | 1
NC(=O)c1cn(C2OC(CO)[C@H](O)[C@@H]2O)c2ncnc(N)c12 (stereo not given in full) | -83*
CC(C)[C@H]1CN(Cc2ccccc2F)CCN1C(=O)Cc1ccc(S(C)(=O)=O)cc1 | -54
CCCn1cc(C(=O)NC(C)C2=CCCCC2)c(C)n1 (stereo not given) | -5
CCc1nn2c(=O)cc(CN3C[C@@H]4[C@@H]5CC[C@@H](C5)[C@@H]4C3)nc2s1 | 28
CN1CCN(C(=O)[C@H]2CC3CN(c4ncccn4)CC3N2C)CC1 (stereo not given in full) | -2
CCS(=O)(=O)N1CCC2(CN(c3cccnc3)C(=O)CN2C)C1 (stereo not given) | 204
O=C(NC1CCCCC1)c1cc2cccnc2n(Cc2ccc(Cl)cc2)c1=O | -38
CCN1CC2CC(C(=O)NCC3CC3)C(C1)O2 (stereo not given) | -5
c1ccc(CN2C[C@H]3OCCN(CC4CCCO4)[C@H]3C2)nc1 (stereo not given in full) | 38
O=C(c1cnn2c1CCCC2)N1C[C@H](c2ccccc2)[C@@H]2[C@H]1C1CCN2CC1 | -5
O=C([C@H]1N[C@H]2c3cccc(=O)n3C[C@H]2[C@@H]1CO)N1CCCCC1 | -2
O=C(NCCC(c1ccccc1)c1ccccc1)c1cc2cccnc2n(Cc2ccccc2)c1=O | 10
COc1cccc(CC(C)NCc2n[nH]c3c2CCCCC3)c1 (stereo not given) | 8
COCCN1CCC2(COCc3cnc(N4CCOCC4)nc32)C1 (stereo not given) | -91*
Fc1cnc(N2CCC3(CC2)CNCc2ccccc23)nc1 | -84*
O=c1[nH]cc(CN2C[C@H]3CC=CC[C@H]3C2)c(=O)[nH]1 | -1
Cc1cccc(NC(=O)c2c(O)c3cccnc3n(Cc3ccccc3)c2=O)c1C | 15
c1ccc(CN2CCO[C@H]3[C@H]2CC[C@H]3OCc2cccnc2)nc1 | 9
O=c1[nH]c2ccc(Cl)cc2c(N[C@@H]2CN3CCC2CC3)c1-c1nc2ccccc2[nH]1 | -76*
O=C(NCC1CCOCC1)c1cnc(Nc2ccc(Cl)cc2Cl)nc1C(F)(F)F | -74*
SMILES | Tg IFNy HTS
Cc1oc(-c2ccccc2)nc1CN1C(=O)CN=C(c2ccc(F)cc2)c2c1sc(C)c2C | -40
Cc1c[nH]c(CN2C[C@H]3CC=CC[C@H]3C2)c(C)c1=O | 1
FCCN1CCC2(CCCN(c3nncs3)C2)C1 (stereo not given) | 114
O=C(NCc1ccc(F)cc1)c1c(O)c2cccnc2n(Cc2ccccc2)c1=O | -99*
Cc1cccc(NC(=O)c2cc3cccnc3n(Cc3ccc(F)cc3)c2=O)c1C | 121
COc1cccc(NC(=O)c2c(O)c3cccnc3n(Cc3ccccc3)c2=O)c1 | 193
Cn1ccnc1C(=O)NCc1cncc2c1CCNC2 | 50
CN1CCN(CC2CC2)C(=O)C12CCNCC2 | 52
O=C(Nc1ccccc1Cl)c1c(O)c2cccnc2n(Cc2ccccc2)c1=O | 25
O=C(NCc1ccc(Cl)cc1)c1cc2cccnc2n(Cc2ccccc2F)c1=O | 108
Cc1cc(CN2C[C@H]3CCCO[C@H]3[C@H](NS(C)(=O)=O)C2)no1 | -4
CN(Cc1ccccc1)[C@H]1CC2CCC1N2CC=O (stereo not given in full) | 3
Cc1ccc(C)c(NC(=O)c2c(O)c3cccnc3n(Cc3ccccc3)c2=O)c1 | 79
